Each structure is given as a SMILES string. About 3,700 (1%) of roughly 370,000 compounds were called active.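 Rule for the calls: active = activation above the mean over all tested compounds plus 3 SD (cut at about 0.9% in these data); inactive = the rest.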 The sample as a whole holds a higher share of actives than the screen did.

The assay relates to Nuclear hormone receptor DAF-12 (Strongyloides stercoralis). The experiment in a line: ssDAF-12 driven luciferase reporter activation – cell-based, luminescence, HEK293, GRIP1 co-expression, lit1-tk-luc, primary screen (AID 652126).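 Note: 0% = DMSO-only wells and 100% = 3 µM delta7-dafachronic acid wells.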 The settings on record: HEK293 ssDAF-12/GRIP1 lit1-tk-luc reporter, at 6.8 µM, stronger effect = higher value, % of 3 µM dafachronic acid response.
Regarding `CCOc1ccc2c(c1)C(c1ccc(C)cc1)=NNC(c1ccc(C)cc1)=N2`, the activation was -0.66% (inactive).

For the compound `CCCCOCCCNC(=O)C[C@H]1C[C@@]2(C(=O)OC)C(=C[C@H](C(C)(C)C)O[C@@H]2C)N(CCc2ccc(OC)c(OC)c2)C1=O`, the activation was -1.19% (inactive).

Take `CC(C)(C)OC(=O)NCc1cc(F)ccc1/C=C/S(=O)(=O)NCCc1ccccc1`: the activation is -1.87% (inactive).

In the case of `COc1cccc(C(O)Cc2nc3ccccc3n2C)c1OC` (stereo not given), the activation is -1.62% (inactive).

With `C=CCN1[C@H](CC(C)C)COc2cccc(N3CCCC3)c2S1(=O)=O`, the activation is -1.93% (inactive).

For `CCOC(=O)c1c(CC(C)C)csc1/N=C/C1=C(O)CCCC1=O`, the activation was -1.42% (inactive).

As to `O=C(OCc1cn(-c2ccc(Cl)c(Cl)c2)nn1)c1ccccc1Cl`, the activation is -1.04% (inactive).

Regarding `Oc1cc2c(cc1O)CN(C(=S)NCCc1ccc(Cl)cc1)CCC2`, the activation was -1.68% (inactive).

On to `CCOc1ccc(NC(=O)c2ccc(NC(=O)COC(=O)c3ccc(NC(=O)CC#N)cc3)cc2)cc1`, for which the activation is 0.93% (active).

Consider `O=C(OC12CCCN(C1)/C(=C/c1ccccc1)C2)c1ccco1` (stereo not given), for which the activation was -0.69% (inactive).

With `Cc1ccc(CSc2nnc(SCC(=O)NN=Cc3cc(Br)ccc3F)s2)cc1`, the activation is -1.54% (inactive).

Turning to `O=C(Nc1ccccc1)N1CCN(Cc2nc3ccccc3c(=O)[nH]2)CC1`, the activation was -0.67% (inactive).

`CCOC(=O)[C@]12CCCCC/C=C\1N(Cc1ccc(OC)cc1)C(=O)[C@H]2CC(=O)N1CCOCC1`: the activation was -0.98% (inactive).

As to `c1ccc(C2c3[nH]c4ccccc4c3CCN2Cc2cccn2-c2cccnc2)nc1` (stereo not given), the activation was -1.17% (inactive).

In the case of `COc1ccc(C=C(C#N)C#N)c(CSc2ccccn2)c1`, the activation is 2.1% (active).

On to `CC(=O)NC(c1cccc(F)c1)c1nc(-c2cccc(F)c2)cs1` (stereo not given), for which the activation is -0.87% (inactive).

For `CCOC(=O)c1nc(-c2ccc3c(c2)OCO3)[nH]c1C`, the activation was -1.3% (inactive).

On to `NNC(=O)C1CCCn2c1nc1sc3c(c1c2=O)CCCC3` (stereo not given), for which the activation was 1.14% (active).

As to `COc1ccc(Cc2nc3ccc(C(=O)NCC4CCOCC4)cc3o2)cc1OC`, the activation was -0.41% (inactive).

With `CNC(=O)COc1ccc(S(=O)(=O)Nc2ccccc2)cc1`, the activation is -0.41% (inactive).

As for `CCOC(=O)CC1(NC(=O)c2cc(COc3cncc(Cl)c3)on2)CCCCC1`, the activation was -1.57% (inactive).

In the case of `Cc1ccc(SCCSc2ncccn2)cc1`, the activation is 0.96% (active).

As for `N#CC(=C1SC=CS1)c1nc(-c2ccccc2)cs1`, the activation was 0.19% (inactive).

On to `C/C(=N\NC(=S)NC1CCCCC1)c1ccc(C)o1`, for which the activation was -2.41% (inactive).

As for `COc1ccccc1C1=Nc2cccc3cccc(c23)N1`, the activation was -1.81% (inactive).

In the case of `COc1ccc(N2CCN(CCNS(=O)(=O)c3ccc(C(C)(C)C)cc3)CC2)cc1`, the activation was -0.72% (inactive).

As for `COC(=O)[C@]12C[C@H](CC(=O)N3CCOCC3)C(=O)N(Cc3ccc(Cl)cc3Cl)C1=C[C@H](COCc1ccccc1)O[C@@H]2C`, the activation was -0.98% (inactive).

Regarding `COc1ccccc1C(=O)CSc1nnc(-c2ccccn2)n1-c1ccccc1`, the activation was -1.43% (inactive).

As to `CCOC(=O)[C@]12CCCC3=C1N(CCC3)C(=O)[C@@H](CC(=O)NCc1cccs1)C2`, the activation was -1.02% (inactive).

Turning to `N[C@@H](Cc1ccccc1)C(=O)N1CCC[C@@H]1C(=O)N1CCC2CCN(S(=O)(=O)c3ccccc3)CC21` (stereo not given in full), the activation is -0.75% (inactive).

On to `O=C1Nc2ccccc2C1=NN=Cc1ccco1`, for which the activation is 0.04% (inactive).

Consider `C=C(C)C#CC(Cc1ccccc1)NCC1CC1` (stereo not given), for which the activation was -1.12% (inactive).

For the compound `Cc1ccc(-n2c(SCC(=O)Nc3ccc(S(=O)(=O)Nc4nccs4)cc3)nnc2-c2cccnc2)cc1`, the activation is -1.03% (inactive).

As to `COC(=O)c1cccc(Cn2ccc3ccc(-c4ccc5ccn(C(=O)c6ccccc6C)c5c4)cc32)c1`, the activation was 0.19% (inactive).

In the case of `COc1ccccc1C(=O)NC1CCCCN(C(C)C)C1=O` (stereo not given), the activation was -0.64% (inactive).

For the compound `COc1ccc(C2CC(c3cccs3)=Nc3ccccc3S2)cc1OC` (stereo not given), the activation is 1.64% (active).

Consider `COc1ccc(C(=O)O)cc1S(=O)(=O)NC1CCN(Cc2ccccc2)CC1`, for which the activation was -1.42% (inactive).

`Cn1c(NCc2cccnc2)nc2cc(-c3ccc(F)cc3)sc2c1=O`: the activation is -1.06% (inactive).

Regarding `CCOC(=O)c1nnn(CC(=O)Nc2cccc(F)c2)c1C(=O)OCC`, the activation was -1.33% (inactive).

Take `S=C(NN=Cc1ccccn1)Nc1ccccn1`: the activation was 1.63% (active).

Turning to `CCCC1CCC2(CCCN2CCOC(=O)NCc2ccccc2)CC1` (stereo not given), the activation was -2.14% (inactive).

On to `Cc1ccc(CN2CCCCC(NC(=O)C3CCCCC3)C2=O)cc1` (stereo not given), for which the activation is -0.73% (inactive).

For `Cc1ccc(NC(=O)COc2coc(CN3CCc4ccccc4C3)cc2=O)cc1Cl`, the activation was -1.76% (inactive).

Take `O=C(c1ccccc1)c1ccc(-c2ccccc2C(=O)NC2CCCCN(Cc3ccc(Cl)cc3)C2=O)cc1` (stereo not given): the activation is -0.93% (inactive).

On to `COc1ccc2c(C(=O)c3ccc(C)cc3)n(CCC(N)=O)[n+]([O-])c2c1`, for which the activation was 0.92% (active).

For `CCOc1cc(C)c(S(=O)(=O)NCc2ccccn2)cc1C`, the activation was 0.98% (active).

With `O=C(CN1CCC(NC(=O)NCc2ccccc2)CC1)Nc1ccc2c(c1)OCCO2`, the activation was -1.37% (inactive).

As for `CC(C)CNc1cccc2c1S(=O)(=O)N(Cc1cn(Cc3ccc(Cl)cc3)nn1)Cc1ccccc1O2`, the activation was -1.25% (inactive).

Take `Cc1cccc(C(=O)N2CCc3c([nH]c4ccccc34)C2CC(C)C)n1` (stereo not given): the activation is 1.53% (active).

Turning to `NC(c1csc(NC(=O)Nc2cccc(C(F)(F)F)c2)n1)C1CCCCC1` (stereo not given), the activation was -0.46% (inactive).

As for `c1ccc(C2=Nc3cccc4cccc(c34)N2)cc1`, the activation was 1.19% (active).

For `CCCCNc1cccc2c1S(=O)(=O)N[C@@H](C)CO2`, the activation is -0.23% (inactive).

On to `COc1ccc(Cl)cc1NC(=O)C(C)N1CCc2ccccc21` (stereo not given), for which the activation was -1.48% (inactive).

Consider `CCC(=O)/C(=C(/O)c1ccccc1)c1nc2ccccc2[nH]1`, for which the activation is 0.91% (active).

For `CCOC(=O)[C@@]12CN(C(=O)OC(C)(C)C)CC=C1N(Cc1ccc(OC)cc1)C(=O)[C@H]2CC(=O)NCc1ccc(OC)c(OC)c1`, the activation is -0.75% (inactive).

Source of the values: PubChem BioAssay AID652126 (The Scripps Research Institute Molecular Screening Center, 2013).
